High-throughput results (PubChem)
JMJD2A Tudor = qHTS Assay for Inhibitors of JMJD2A-Tudor Domain; hit rate 4.4% among 390,000; AID 504339, 2011; AlphaScreen JMJD2A-Tudor / H3K4me3 peptide binding; Lysine-specific demethylase 4A (Homo sapiens), O75164; Potency, µM (highest dose often 114 µM), usual class: inhibitors; also: nearly all actives have a fitted effect of over 50% in size
Sfp inh = qHTS Assay for Inhibitors of Bacillus subtilis Sfp phosphopantetheinyl transferase (PPTase) | Biochemical Sfp PPTase activity, qHTS | hit rate 3.5% among 310,000 | Potency, µM, most hits filed as inhibitors;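 also: the enzyme is Sfp with the accession as filed and its product quenches rhodamine fluorescence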
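Fluorescence-quenching assay: 15 nM Sfp-PPTase preincubated 15 min at room temperature with compound, then 5 uM rhodamine-CoA and 12.5 uM BHQ-2-labelled YbbR peptide added. Fluorescence (ex 525/em 598 nm) read at start and after 30 min; difference gives rate.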
TDP1 inh = qHTS Assay for Inhibitors of Tyrosyl-DNA Phosphodiesterase (TDP1); hit rate 0.28% among 350,000; AID 485290, 2010; recombinant TDP1, AlphaScreen DNA substrate cleavage; Potency, µM (series often up to 130 µM), hits mostly inhibitors; Tyrosyl-DNA phosphodiesterase 1 (Homo sapiens), Q9NUW8; also: nearly all actives have a fitted effect of over 40% in size
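Tdp1 1 nM final; 15 min RT w/ cpd; substrate 15 nM, 5 min; beads 10 ug/ml, 10 min; AlphaScreen read. Neg ctrl: no enzyme.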
BAZ2B inh = qHTS Assay for Inhibitors of BAZ2B; AlphaScreen BAZ2B-H3K14Ac peptide displacement; Potency, µM (highest dose often 114 µM), actives largely listed as inhibitors; Bromodomain adjacent to zinc finger domain protein 2B (Homo sapiens), Q9UIF8; hit rate 4.4% among 360,000; AID 504333, 2011; also: nearly all actives have a fitted effect of over 60% in size
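Compounds, titrated to a top concentration of 110 uM, were incubated 30 min at room temperature with preformed BAZ2B/acetyl-K14 H3 peptide complex (50 nM each). Proximity signal was measured by AlphaScreen after 20 min with beads.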
G9a inh = qHTS Assay for Inhibitors of Histone Lysine Methyltransferase G9a. G9a H3K9 monomethylation, AlphaScreen, 2 h. Potency, µM (top dose mostly 102 µM), hits mostly inhibitors. hit rate 8.8% among 350,000; also: nearly all actives have a fitted effect of over 75% in size
Target sequence (Q96KQ7 913-1193 limits assumed): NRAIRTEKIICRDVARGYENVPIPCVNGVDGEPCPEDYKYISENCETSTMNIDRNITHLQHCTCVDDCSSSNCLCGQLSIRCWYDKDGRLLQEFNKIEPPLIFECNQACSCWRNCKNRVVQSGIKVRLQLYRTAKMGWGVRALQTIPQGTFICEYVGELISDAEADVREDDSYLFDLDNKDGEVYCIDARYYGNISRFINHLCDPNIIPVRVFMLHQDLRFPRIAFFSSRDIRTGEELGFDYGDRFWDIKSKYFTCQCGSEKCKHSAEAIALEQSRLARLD
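G9a (20 nM) was preincubated 15 min with compound, then reacted 2 h at room temperature with 500 nM biotin-H3K9 peptide and 20 µM SAM. Monomethyl-H3K9 detected by AlphaScreen using anti-H3K9me1 antibody.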
HP1b chromo inh = HTS for Inhibitors of HP1-beta Chromodomain Interactions with Methylated Histone Tails; Chromobox protein homolog 1 (Homo sapiens), P83916; Potency, µM (top dose mostly 114 µM), usual class: inhibitors; AlphaScreen HP1-beta / biotin-H3K9me3 peptide binding; hit rate 0.56% among 390,000; also: nearly all actives have a fitted effect of over 70% in size
Target sequence (P83916 whole entry, looked up): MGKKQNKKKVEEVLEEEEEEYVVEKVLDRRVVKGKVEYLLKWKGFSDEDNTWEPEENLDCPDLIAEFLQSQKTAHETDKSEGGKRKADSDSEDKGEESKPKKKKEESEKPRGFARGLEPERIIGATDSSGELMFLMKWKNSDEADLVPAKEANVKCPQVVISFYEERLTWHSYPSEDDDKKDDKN
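HP1-beta protein (50 nM final) preincubated 30 min at room temperature with biotinylated H3(1-18)K9me3 peptide (50 nM) in PBS pH 7.4, 0.01% Tween-20, then compound added for 30 min. AlphaScreen streptavidin donor/nickel chelate acceptor beads (10 ug/mL final), 30 min dark, luminescence read.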
Numbers stand for hits; 0 = inactive; ? = inconclusive; - = no result shown; ! = a repeat was not active; [ ] = dose if it differs, or a comment. Shown are actives, neighbours in structure and some others; about 12% of the full set was active somewhere. Calls follow the shape of the dose curve; as a rule, active = well fitted curve in the direction sought with a large enough effect; inconclusive = small, poorly fitted or top-dose-only effect, or another doubt; inactive = no such curve, though single readings can be large; an effect the other way counts as inactive or inconclusive.

SMILES	JMJD2A Tudor	Sfp inh	TDP1 inh	BAZ2B inh	G9a inh	HP1b chromo inh
C/C(=N\N1CCN(C2c3ccccc3-c3ccccc32)CC1)c1ccncc1	?	0	0	?	0[0.501 µM]	?
COC(=O)CSc1cc(C(=O)c2nccn2C)c2ccccc2n1	0	0	0	0	0	0
Cc1sc(NC(=S)NC(=O)c2ccco2)c(C#N)c1C	0	40µM	0	0	35µM	0
CCCc1c(C(=O)OCC)nnc2c(-c3ccccc3)c(C)nn12	0	-	0	0	0	0
COc1cc2c(cc1CC=C(C)C)C(=O)C[C@@H](c1ccc(O)cc1)O2	-	0	0	-	-	-
CSc1oc(-c2ccc(F)cc2)nc1S(=O)(=O)c1ccc(Br)cc1	0	-	0	0	0	0
CC(=O)c1ccc(N2CCN(C(=S)Nc3ccccc3)CC2)cc1	0	0	0	0	0	0
Cc1cccc(Cn2cnc3c(oc4ccccc43)c2=O)c1	0	-	0	0	0	0
CN(CC(=O)Nc1c(Cl)cccc1Cl)C(=O)CNC(=O)c1ccco1	0	-	0	0	0	0
COc1ccc(C2/C(=C(/O)c3cnn(-c4ccccc4)c3C)C(=O)C(=O)N2CCN(C)C)cc1OC (stereo unspecified)	17.8µM	-	-	-	-	0
O=C(CCNc1ccc(Cc2ccncc2)cc1)c1ccc([N+](=O)[O-])cc1	22µM	0	0	?	0	?
C/C(=N\Nc1ccc(Cl)c(C(=O)O)c1)c1cc2ccccc2o1	0	0	0	?	28µM	0
CC(C)C(NC(=O)/C(=C/c1ccco1)NC(=O)c1ccc(Br)o1)C(=O)O (stereo unspecified)	?	?	-	?	22.4µM	0
c1ccc2c(c1)nc(NC1CCCCC1)c1nncn12	0	0	0	0	45µM	0
CC1(C(=O)O)NCCc2cc(O)c(O)cc21 (stereo unspecified)	-	56µM	-	-	18µM	-
CCOC(=O)C(=N/O)/C(C)=N/NC(C)=O	0	?	0	0	7.1µM	0
Cc1[nH]c2ccc(C(=O)NCCc3ccccc3Cl)cc2c1C	0	-	0	?	0	0
O=C1NC(=S)S/C1=C1\Sc2ccccc2N1CCCS(=O)(=O)O	0[11.4 µM]	25µM	-	?	10µM	?
CCOc1ccc2nc(SC3CC(=O)N(c4ccc(C)cc4)C3=O)sc2c1 (stereo unspecified)	0	0	0	0	0[2.33 µM]	0
CCN(C[C@H]1N[C@@](C)(C(=O)OC)[C@H]2C(=O)N(C)C(=O)[C@@H]12)C(=O)Nc1ccc(Cl)cc1	0	-	0	-	-	0
O=C(NCCN1CCCC1)c1ccc(Cn2c(=S)[nH]c3cc4c(cc3c2=O)OCO4)cc1	40µM	0	0	0	?	0
Cc1cc(C)nc(NNC2=CC(=[N+]3CCCC3)CCC2)n1	3.2µM	0	0	0	?	?
O=C(CCc1ccccc1)OCC(=O)c1cccc([N+](=O)[O-])c1	?	0	0	0	?	0
Cc1cc2c(cc1[N+](=O)[O-])NC(CNC(C)C)CC2 (stereo unspecified)	0	0	0	0	0[12.7 µM]	0
COc1ccccc1NCCC(=O)OCC(=O)NC1CC1	0	0	0	0	0	0
SMILES	JMJD2A Tudor	Sfp inh	TDP1 inh	BAZ2B inh	G9a inh	HP1b chromo inh
C=CCc1cc(OC)ccc1OCCN1CC(C)OC(C)C1 (stereo unspecified)	5µM	56µM	-	28µM	7.1µM	?
CCc1nn2cc(C(=O)c3cc(C)ccc3O)cnc2c1-c1ccc(F)cc1	?	0	0	?	44.7µM	0
O=C1CCCN1CCCNC(=S)Nc1ccccc1	0	0	0	0	-	0
Nc1c(S(=O)(=O)O)cc(Nc2cccc3ccccc23)c2c1C(=O)c1ccccc1C2=O	-	?	0	-	-	-
O=c1[nH]c(CSc2cccc[n+]2[O-])nc2ccccc12	0	44.7µM	0	0	-	0
O=C1CCCc2[nH]c(=O)c(-c3nc(-c4cccc([N+](=O)[O-])c4)cs3)cc21	0	-	0	0	0	0
CC1=CC(C)(C)NC(=S)N1CCO	0	-	-	-	-	0
Cc1ccc(NC(=O)CSc2cn[nH]n2)cc1	0	0	0	0	50µM	0
Cc1nc(N)sc1N=Nc1ccc(Br)cc1	?	0	0	25µM	?	0
Cc1cccc(-n2c3nc(=O)n(C)c(=O)c-3cc3ccc(Cl)cc32)c1C	0	-	0	-	0	0
CC(NC(=S)NC(=O)c1cccs1)c1ccccc1 (stereo unspecified)	0	-	0	-	-	0
CC1CCCN(C(=O)CSc2ncccn2)C1 (stereo unspecified)	0	0	0	0	?	0
C/C(=N/NC(=O)CN(c1ccccc1)S(=O)(=O)c1ccccc1)c1ccccc1O	?	0	-	13µM	-	0
CN1CCN(C(=O)c2ccc(C(C)(C)C)cc2)CC1	0	0	0	79µM	0	0
CCCCN(C(=O)c1cccs1)c1c(N)n(Cc2ccccc2)c(=O)[nH]c1=O	0	-	0	-	-	0
COc1ccc(C=O)cc1COc1ccc(NC(C)=O)cc1	0	-	0	-	-	-
CCN(CC)c1nc2c3c(nc4c(c3c1C#N)CC(=O)N4c1ccc(Cl)cc1)NC(C)=N2	0	?	0	0	35.5µM	0
O=[N+]([O-])c1cccc(OCc2cn3cccnc3n2)c1	0[11.4 µM]	0	0	0	0	?
CSc1ccc(C(=O)c2[nH]c(=O)[nH]c2C)cc1	0	0	0	0	11µM!	0
CC(C)n1cc(CN2CCC(C(=O)Nc3cccc(-c4cccc(Cl)c4)c3)CC2)cn1	?	0	0	0	0	0
CN(C)c1ccc(CNc2ncnc3sccc23)cc1	0	0	0	0	13µM	0
